This passage reports cell proliferation results from the supplement of paper PMC9337992.

± gives the standard deviation of the averaged measurements.

In the assay the test system is MDAMB436. Description: cell proliferation (confluence) relative to DMSO control; higher = less growth inhibition. The settings on record: 5 uM; 6 d. As to the method: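 Epigenetic chemical probe screen: 15 TNBC cell lines, 500 cells per well in 384-well plates, treated with 5 uM of each of 36 SGC probes for 6 d. Confluency was imaged by IncuCyte ZOOM and normalised to DMSO control wells. Four replicate wells per compound.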
With `O=C(O)CNC(=O)c1c(O)c2ccccc2n(Cc2ccccc2)c1=O`, the cell proliferation stood at 96.4 ± 0.42%. To `c1ccc([C@@H]2C[C@H]2NC2CCNCC2)cc1` belongs 93.8 ± 3.3%; to `COc1cc(C(=O)N2CC[C@@H](O)[C@@H](N)C2)cc2nc(-c3cc4ccccc4n3CC3CC3)n(C)c12`, 76.4 ± 6.2%.
